Measurements from PubChem BioAssay (EPA / NIEHS).
Results filed as inconclusive are left out. Some compounds were tested as several samples or in several runs, with calls that do not always agree. Calls of active or inactive are those of the source. How the source made its calls, unless noted: active means hit-call score of the fitted dose curve at least 0.9, where 1 is the maximum; inactive means score below 0.9.

Assays:
[1] = molecular target: human RAR-related Orphan Receptor gamma (RORg), RORC (gene 6097) (UniProt P51449); experiment: ATG_RORg_TRANS: Attagene TRANS-FACTORIAL HepG2 Assay for human RAR-related Orphan Receptor gamma (RORg) (AID 2283011; active means hit-call score of the fitted dose curve at least 0.9, where 1 is the maximum)
Procedure, shortened: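 Chimeric RORg-Gal4 transactivation in transfected HepG2; 24 h exposure; RT-PCR/capillary electrophoresis readout of reporter mRNA, DMSO baseline.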

[2] = molecular target: Retinoic acid receptor RXR-alpha (Homo sapiens) (UniProt P19793); experiment: ATG_RXRa_TRANS: Attagene TRANS-FACTORIAL HepG2 Assay for human Retinoid X Receptor alpha (RXRa) (AID 2283012; active means hit-call score of the fitted dose curve at least 0.9, where 1 is the maximum)
Procedure, shortened: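 Measures exogenous chimeric NR-GAL4 activity in transfected HepG2 liver cells after 24 h of dosing. Induced reporter mRNA was detected by RT-PCR with capillary electrophoresis, and gain of signal was analysed against DMSO.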

[3] = molecular target: human Retinoid X Receptor beta (RXRb), RXRB (gene 6257) (UniProt P28702); experiment: ATG_RXRb_TRANS: Attagene TRANS-FACTORIAL HepG2 Assay for human Retinoid X Receptor beta (RXRb) (AID 2283013; active means hit-call score of the fitted dose curve at least 0.9, where 1 is the maximum)
Procedure, shortened: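 Chimeric receptor-Gal4 activity was assessed in transiently transfected human HepG2 cells after 24 h exposure. Transcripts from GAL4-UAS reporters were quantified by fluorescent RT-PCR and capillary electrophoresis, with DMSO as negative control and baseline.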

[4] = molecular target: human Thyroid Receptor alpha (THRa1), THRA (gene 7067) (UniProt P10827); experiment: ATG_THRa1_TRANS: Attagene TRANS-FACTORIAL HepG2 Assay for human Thyroid Receptor alpha (THRa1) (AID 2283014; active means hit-call score of the fitted dose curve at least 0.9, where 1 is the maximum)
Procedure, shortened: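 Measured here is mRNA from a GAL4-UAS reporter in transfected HepG2 cells carrying a Gal4-fused receptor, 24 h post-dose. DMSO served as negative control and baseline.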

[5] = read-out: E-selectin (Homo sapiens) (UniProt P16581); experiment: BSK_3C_Eselectin: BioMAP Diversity Plus: 3C Assay for Eselectin Biomarker Activity (AID 2283015); conditions: primary human endothelial cells (HUVEC); actives raise or lower the signal
Procedure, shortened: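 Endpoint derived by bidirectional fitting against DMSO vehicle; signal is ELISA-detected E-selectin from primary HUVEC at 24 h post-dosing, with parallel SRB staining (0.1% SRB, 560 nm) flagging cytotoxicity.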

[6] = read-out: Interleukin-1 alpha (IL1a), IL1A (gene 3552); experiment: BSK_BE3C_IL1a: BioMAP Diversity Plus: BE3C Assay for Interleukin-1 alpha (IL1a) Biomarker Activity (AID 2283016); conditions: primary human bronchial epithelial cells; actives raise or lower the signal
Procedure, shortened: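 Signal from IL-1a ELISA, taken 24 h after chemical dosing of human bronchial epithelial cells, is compared with DMSO as baseline using bidirectional curve fitting.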

[7] = read-out: Monocyte Chemoattractant Protein-1 (MCP1), CCL2 (gene 6347); experiment: BSK_3C_MCP1: BioMAP Diversity Plus: 3C Assay for Monocyte Chemoattractant Protein-1 (MCP1) Biomarker Activity (AID 2283017); conditions: primary human endothelial cells (HUVEC); actives raise or lower the signal
Procedure, shortened: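 Using human vascular primary endothelium, researchers measured MCP-1 by ELISA 24 h after treatment, with DMSO serving as negative control for bidirectional fitting.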

[8] = read-out: Monocyte Chemoattractant Protein-1 (MCP1), CCL2 (gene 6347); experiment: BSK_4H_MCP1: BioMAP Diversity Plus: 4H Assay for Monocyte Chemoattractant Protein-1 (MCP1) Biomarker Activity (AID 2283018); conditions: primary human endothelial cells (HUVEC); actives raise or lower the signal
Procedure, shortened: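 Endothelial cells from umbilical vein were treated with test chemical, then after 24 h MCP-1 levels were quantified by ELISA; endpoint values came from bidirectional fitting with DMSO as baseline of activity.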

[9] = read-out: Human Leukocyte Antigen - DR isotype (HLADR), HLA-DRA (gene 3122); experiment: BSK_3C_HLADR: BioMAP Diversity Plus: 3C Assay for Human Leukocyte Antigen - DR isotype (HLADR) Biomarker Activity (AID 2283019); conditions: primary human endothelial cells (HUVEC); actives raise or lower the signal
Procedure, shortened: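 Compound added to primary HUVEC cultures, 24 h incubation, then HLA-DR determined by ELISA; endpoint derived by bidirectional fitting relative to DMSO negative control.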

[10] = read-out: Interleukin-8 (IL8), CXCL8 (gene 3576); experiment: BSK_3C_IL8: BioMAP Diversity Plus: 3C Assay for Interleukin-8 (IL8) Biomarker Activity (AID 2283020); conditions: primary human endothelial cells (HUVEC); actives raise or lower the signal
Procedure, shortened: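 Endothelial primary cells of human umbilical vein origin are dosed with chemical; after 24 h the IL-8 biomarker is measured by ELISA, and concentration–response is fitted in both directions versus DMSO.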

[11] = read-out: Monokine induced gamma interferon (MIG), CXCL9 (gene 4283); experiment: BSK_3C_MIG: BioMAP Diversity Plus: 3C Assay for Monokine induced gamma interferon (MIG) Biomarker Activity (AID 2283021); conditions: primary human endothelial cells (HUVEC); actives raise or lower the signal;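 on AC50: MIG protein level measured by immunoassay in the treated endothelial cultures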
Procedure, shortened: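 Endothelial primary cells (human umbilical vein) are dosed with test chemical in the 3C system. MIG levels are measured by ELISA at 24 h and fitted in both directions relative to DMSO.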

[12] = BSK_3C_SRB: Viability Assessment in the BioMAP Diversity Plus: 3C Assay (AID 2283023); conditions: primary human endothelial cells (HUVEC);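 further: fitted both ways against DMSO so a hit may be signal rise or drop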
Procedure, shortened: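 Overt cytotoxicity is gauged in parallel confluent HUVEC cultures by SRB total-protein staining at the time of biomarker measurement, 24 h after dosing. Gain or loss of signal is fitted versus DMSO.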

[13] = read-out: Matrix Metallopeptidase 1 (MMP1), MMP1 (gene 4312); experiment: BSK_BE3C_MMP1: BioMAP Diversity Plus: BE3C Assay for Matrix Metallopeptidase 1 (MMP1) Biomarker Activity (AID 2283024); conditions: primary human bronchial epithelial cells; actives raise or lower the signal
Procedure, shortened: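 MMP1 signal, measured by ELISA after a 24 h chemical exposure of human primary bronchial epithelial cells, is analysed with bidirectional fitting using DMSO as negative control.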

[14] = BSK_3C_Vis: BioMAP Diversity Plus: 3C Assay for Morphology Visualization (AID 2283025); conditions: primary human endothelial cells (HUVEC);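 further: fitted both ways so gain or loss versus DMSO counts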
Procedure, shortened: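 Morphology read by light microscopy serves as a background control for the multiplexed 3C assay in human umbilical vein endothelial cells, taken 24 h after dosing, with DMSO as the negative control and bidirectional curve fitting.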

[15] = read-out: Pselectin, SELP (gene 6403); experiment: BSK_4H_Pselectin: BioMAP Diversity Plus: 4H Assay for Pselectin Biomarker Activity (AID 2283026); conditions: primary human endothelial cells (HUVEC); actives raise or lower the signal
Procedure, shortened: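 Endothelial primary cells (human umbilical vein) are dosed, incubated 24 h, and assayed for surface P-selectin by ELISA; responses in either direction are fitted relative to the DMSO negative control.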

[16] = BSK_4H_SRB: Viability Assessment in the BioMAP Diversity Plus: 4H Assay (AID 2283027); conditions: primary human endothelial cells (HUVEC);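 further: cells exposed to compound for 24 h before staining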;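 on AC50: curves fitted both ways versus DMSO so AC50 may be loss or gain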
Procedure, shortened: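 Cytotoxicity readout: sulforhodamine B (0.1%) staining of total protein after 10% TCA fixation, measured at 560 nm in human umbilical vein endothelium at 24 h. DMSO set the baseline; fitting was bidirectional.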

[17] = BSK_BE3C_SRB: Viability Assessment in the BioMAP Diversity Plus: BE3C Assay (AID 2283028); conditions: primary human bronchial epithelial cells;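 on AC50: fitted both ways so AC50 may mark signal gain or loss versus DMSO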
Procedure, shortened: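 SRB total-protein staining (0.1%, after TCA fixation) of chemically dosed human bronchial epithelial primary cells at 24 h; DMSO serves as the negative control for bidirectional curve fitting.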

[18] = read-out: Urokinase-type plasminogen activator receptor (uPAR), PLAUR (gene 5329); experiment: BSK_4H_uPAR: BioMAP Diversity Plus: 4H Assay for Urokinase-type plasminogen activator receptor (uPAR) Biomarker Activity (AID 2283030); conditions: primary human endothelial cells (HUVEC); actives raise or lower the signal
Procedure, shortened: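 Endpoint derived via bidirectional curve fitting against DMSO baseline; readout was ELISA detection of uPAR on umbilical vein endothelial cells at 24 h post-treatment, with SRB-stained parallel cultures assessing cytotoxicity.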

[19] = molecular target: human Vitamin D Receptor (VDR), VDR (gene 7421) (UniProt P11473); experiment: ATG_VDR_TRANS: Attagene TRANS-FACTORIAL HepG2 Assay for human Vitamin D Receptor (VDR) (AID 2283022; active means hit-call score of the fitted dose curve at least 0.9, where 1 is the maximum)
Procedure, shortened: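 Multiplexed TRANS reporter in HepG2; 24 h treatment; reporter mRNA by RT-PCR plus capillary electrophoresis; upregulation scored relative to DMSO.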

Measured: AC50

Chain of human Thyroid Receptor alpha (THRa1), THRA (gene 7067) (P10827 whole entry, looked up, the tested form may be a part): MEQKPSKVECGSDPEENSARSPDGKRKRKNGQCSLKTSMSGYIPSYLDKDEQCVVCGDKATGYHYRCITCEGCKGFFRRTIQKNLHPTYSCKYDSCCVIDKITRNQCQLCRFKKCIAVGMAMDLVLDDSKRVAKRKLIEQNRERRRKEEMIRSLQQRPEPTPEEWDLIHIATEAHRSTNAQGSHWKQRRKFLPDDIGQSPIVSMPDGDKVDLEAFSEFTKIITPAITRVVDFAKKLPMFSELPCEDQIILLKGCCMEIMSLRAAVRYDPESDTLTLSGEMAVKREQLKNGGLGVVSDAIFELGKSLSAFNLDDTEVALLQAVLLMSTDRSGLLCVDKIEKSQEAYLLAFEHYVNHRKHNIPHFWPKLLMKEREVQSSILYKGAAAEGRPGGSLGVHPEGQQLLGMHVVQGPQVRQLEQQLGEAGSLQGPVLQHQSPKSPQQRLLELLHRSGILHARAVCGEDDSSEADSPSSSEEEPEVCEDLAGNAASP
Chain of human Retinoid X Receptor beta (RXRb), RXRB (gene 6257) (P28702 whole entry, looked up, the tested form may be a part): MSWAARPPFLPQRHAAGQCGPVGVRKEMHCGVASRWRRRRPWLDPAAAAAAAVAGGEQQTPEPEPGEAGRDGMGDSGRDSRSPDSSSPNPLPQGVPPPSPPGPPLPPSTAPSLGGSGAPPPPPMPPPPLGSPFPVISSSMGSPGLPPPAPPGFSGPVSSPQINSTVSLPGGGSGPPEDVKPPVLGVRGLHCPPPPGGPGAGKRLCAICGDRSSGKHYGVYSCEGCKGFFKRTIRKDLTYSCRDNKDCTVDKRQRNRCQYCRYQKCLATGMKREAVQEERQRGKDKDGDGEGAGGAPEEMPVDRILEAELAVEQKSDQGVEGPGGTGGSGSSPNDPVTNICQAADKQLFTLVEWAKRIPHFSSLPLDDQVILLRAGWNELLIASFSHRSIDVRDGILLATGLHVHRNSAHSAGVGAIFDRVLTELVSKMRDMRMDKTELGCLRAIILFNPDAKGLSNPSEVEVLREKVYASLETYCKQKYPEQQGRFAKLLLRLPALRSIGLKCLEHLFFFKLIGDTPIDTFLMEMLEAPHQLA
Chain of human RAR-related Orphan Receptor gamma (RORg), RORC (gene 6097) (P51449 whole entry, looked up, the tested form may be a part): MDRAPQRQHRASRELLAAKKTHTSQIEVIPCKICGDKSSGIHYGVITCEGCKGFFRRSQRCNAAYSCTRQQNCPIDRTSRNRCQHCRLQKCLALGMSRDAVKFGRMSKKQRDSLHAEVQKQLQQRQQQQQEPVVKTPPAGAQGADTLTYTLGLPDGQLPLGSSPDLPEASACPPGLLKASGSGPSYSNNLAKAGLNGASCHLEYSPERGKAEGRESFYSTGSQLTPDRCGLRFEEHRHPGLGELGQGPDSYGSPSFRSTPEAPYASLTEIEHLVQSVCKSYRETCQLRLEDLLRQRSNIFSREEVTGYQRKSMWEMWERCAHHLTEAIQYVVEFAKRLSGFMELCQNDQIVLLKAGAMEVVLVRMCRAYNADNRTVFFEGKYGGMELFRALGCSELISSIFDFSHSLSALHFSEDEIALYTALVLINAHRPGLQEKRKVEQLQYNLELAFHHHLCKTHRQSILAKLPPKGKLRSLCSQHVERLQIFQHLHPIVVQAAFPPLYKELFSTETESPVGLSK
Chain of human Vitamin D Receptor (VDR), VDR (gene 7421) (P11473 whole entry, looked up): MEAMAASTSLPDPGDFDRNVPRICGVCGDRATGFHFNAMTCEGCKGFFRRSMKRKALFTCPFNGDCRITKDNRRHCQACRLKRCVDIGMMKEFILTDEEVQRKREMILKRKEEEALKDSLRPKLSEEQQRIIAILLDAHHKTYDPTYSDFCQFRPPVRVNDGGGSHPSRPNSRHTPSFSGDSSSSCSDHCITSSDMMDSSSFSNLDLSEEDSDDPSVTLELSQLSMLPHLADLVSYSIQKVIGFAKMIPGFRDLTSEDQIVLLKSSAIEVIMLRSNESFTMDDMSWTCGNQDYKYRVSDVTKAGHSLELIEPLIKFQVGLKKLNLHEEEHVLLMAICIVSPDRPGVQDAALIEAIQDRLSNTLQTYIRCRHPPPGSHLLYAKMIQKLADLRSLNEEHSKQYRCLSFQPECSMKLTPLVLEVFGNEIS
Chain of Retinoic acid receptor RXR-alpha (Homo sapiens) (P19793 whole entry, looked up, the tested form may be a part): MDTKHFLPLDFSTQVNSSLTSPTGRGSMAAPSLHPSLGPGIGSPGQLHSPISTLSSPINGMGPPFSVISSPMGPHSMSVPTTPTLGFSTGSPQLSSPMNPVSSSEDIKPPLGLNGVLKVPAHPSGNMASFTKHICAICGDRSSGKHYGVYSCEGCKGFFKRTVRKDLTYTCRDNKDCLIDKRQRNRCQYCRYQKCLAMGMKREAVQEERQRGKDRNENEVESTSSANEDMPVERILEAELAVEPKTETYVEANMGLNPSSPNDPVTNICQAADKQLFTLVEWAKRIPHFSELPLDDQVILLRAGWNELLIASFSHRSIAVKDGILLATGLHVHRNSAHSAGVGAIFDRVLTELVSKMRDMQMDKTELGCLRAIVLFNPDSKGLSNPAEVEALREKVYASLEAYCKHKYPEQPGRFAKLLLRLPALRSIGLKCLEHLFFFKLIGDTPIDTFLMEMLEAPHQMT
Chain of E-selectin (Homo sapiens) (P16581 whole entry, looked up): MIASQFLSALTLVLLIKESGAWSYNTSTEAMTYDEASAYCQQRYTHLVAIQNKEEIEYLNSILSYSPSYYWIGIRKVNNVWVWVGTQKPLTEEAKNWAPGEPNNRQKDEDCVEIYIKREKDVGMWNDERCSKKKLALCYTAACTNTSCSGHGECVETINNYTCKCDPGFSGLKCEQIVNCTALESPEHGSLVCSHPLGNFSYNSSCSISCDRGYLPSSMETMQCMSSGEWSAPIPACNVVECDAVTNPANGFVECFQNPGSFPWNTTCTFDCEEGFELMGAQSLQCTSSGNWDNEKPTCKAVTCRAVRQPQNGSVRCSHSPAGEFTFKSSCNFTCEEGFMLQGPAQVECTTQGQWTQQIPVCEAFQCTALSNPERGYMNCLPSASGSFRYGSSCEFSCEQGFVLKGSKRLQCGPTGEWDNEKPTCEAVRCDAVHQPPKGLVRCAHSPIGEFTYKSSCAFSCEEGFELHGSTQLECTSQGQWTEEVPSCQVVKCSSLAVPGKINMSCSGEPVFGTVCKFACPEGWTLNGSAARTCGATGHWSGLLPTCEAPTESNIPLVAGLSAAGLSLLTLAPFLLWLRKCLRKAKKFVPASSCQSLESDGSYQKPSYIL

CC(C)C1(C)N=C(c2nc3ccccc3cc2C(=O)O)NC1=O (stereo unspecified)
not listed: [19]
inactive: all other assays above

CCOP(=S)(OCC)SCn1c(=O)oc2cc(Cl)ccc21
active: [12] 30.2 µM | [14] 39 µM | [15] 29.6 µM
not listed: [19]
inactive: all other assays above

COc1cnc(OC)n2nc(NS(=O)(=O)c3c(OCC(F)F)cccc3C(F)(F)F)nc12
active: [10] 0.016 µM
inactive: [1] | [2] | [3] | [4] | [5] | [6] | [7] | [8] | [9] | [10] | [11] | [12] | [13] | [14] | [15] | [16] | [17] | [18]

N#Cc1nn(-c2c(Cl)cc(C(F)(F)F)cc2Cl)c(N)c1S(=O)C(F)(F)F (stereo unspecified)
active: [4] 48.7 µM | [5] 20 µM | [7] 30.5 µM | [8] 23.1 µM | [9] 14 µM | [10] 27.8 µM | [12] 32.8 µM | [14] 37.5 µM | [15] 20 µM | [16] 33.5 µM | [17] 18 µM | [18] 23.2 µM
inactive: [1] | [2] | [3] | [6] | [11] | [19] | [13]

CON(C)C(=O)Nc1ccc(Cl)c(Cl)c1
active: [4] 5.27 µM
inactive: [1] | [2] | [3] | [4] | [5] | [6] | [7] | [8] | [9] | [10] | [11] | [19] | [12] | [13] | [14] | [15] | [16] | [17] | [18]

O=C(Nc1ccccc1)Nc1ccnc(Cl)c1
active: [7] 9.83 µM | [8] 20 µM | [9] 20 µM
inactive: all other assays above

O=C(O)COc1nc(Cl)c(Cl)cc1Cl
not listed: [1] | [2] | [4]
inactive: all other assays above

CC1COC(Cn2cncn2)(c2ccc(Oc3ccc(Cl)cc3)cc2Cl)O1 (stereo unspecified)
inactive: [2] | [3] | [19]
active: [5] 24.8 µM | [6] 36 µM | [7] 36.8 µM | [8] 15.3 µM | [9] 30.3 µM | [10] 28.6 µM | [11] 33.4 µM | [12] 20.8 µM | [13] 32.2 µM | [14] 37.2 µM | [15] 24.7 µM | [16] 26.9 µM | [17] 31 µM | [18] 24.3 µM
